# “And” between values parts separate entries of the source, which are not always exact repeats. Equal entries are not always repeated. Records with an inconclusive call do not appear. The source made the active and inactive calls. The call rests on the fitted dose curve; in most records, active means well fitted inhibition curve with a large enough effect; inconclusive means small, poorly fitted or top-dose-only effect; inactive means no such curve, though single readings can be large or run the other way.
# Tested on: Zika virus NS2B-NS3 protease (linked)
# Experiment: Optimization screen NINDS Rhodamine qHTS for Zika virus inhibitors: Linked NS2B-NS3 protease assay
# Conditions: fluorogenic rhodamine substrate; series mostly up to 105 µM; activity change, negative = inhibition: at the top concentration
# From the text: Avindra Nath, Ph.D., National Institute of Neurological Disorders and Stroke (NINDS), Bethesda, MD
# Radhakrishnan Padmanabhan, Ph.D., Georgetown University (GU), Washington D.C.
# Zika Virus causes congenital defects, including microcephaly and is associated with Guillain-Barre syndrome, eningoencephalitis and myelitis in infected adult. […] Using a target-based approach, we hope to establish a screening paradigm to uncover novel, cell-active NS2B-NS3 protease (Zika Virus) specific inhibitors from NCATS' collection of small molecules using qHTS.
# Four assay panel was created to identify potential Zika Virus inhibitors. Namely, (1) GU unlinked NS2B-NS3 AMC tagged protease qHTS, (2) GU unlinked NS2B-NS3 Rhodamine tagged protease qHTS, (3) NINDS linked NS2B-NS3 AMC tagged protease qHTS, (4) NINDS linked NS2B-NS3 Rhodamine tagged protease qHTS. Active compounds were re-acquired and re-screened to confirm inhibition. Inhibitors were further screened against various confirmatory and counterscreens in dose response format.
# Early Translation Branch (ETB)
# National Center for Advancing Translational Sciences (NCATS), Rockville, MD
# National Institute of Health (NIH), Bethesda, Maryland
# For the linked assay, Nath lab (NINDS) provided the purified linked NS2B-NS3 protease which is consists of hydrophilic domain of NS2B linked to the NS3 protease domain by a flexible (-GGGGSGGGG-) linker. Control compound aprotinin is obtained from Thermo Scientific (#78432; Waltham, Massachusetts). Rhodamine110 substrate ([N-Cbz]-Nle-Lys-Arg-Arg-Rhod110-Arg-Arg-Lys-Nle-[N-Cbz]) was purchased from either Genscript or Bachem.
# 1536-well Protease (Rhodamine110 Substrate) Assay:
# Briefly, 3 microL of enzyme (25 nM final concentration), in assay buffer (10 mM Tris-HCl pH 8.0 with 0.01% Tween 20) were dispensed into a 1,536-well solid-bottom black plate (Greiner Bio One, Monroe, NC). Twenty-three nL of compounds (final concentration range 7.28 nM to 114 microM) or control Aprotinin (final concentration range 3.47 nM to 114 microM) were transferred via Wako Pin-tool (Wako Automation, Richmond, VA). Samples were incubated (room temperature, protected from light) for 15 minutes followed by a 1 microL Rhodamine110 substrate addition (1.5 microM final concentration). Plates were then immediately read on a ViewLux High-throughput CCD imager (PerkinElmer, Waltham, MA) equipped with FITC fluorescence optics (480(20) nm excitation, 540(25) nm emission), then incubated (room temperature, protected from light) for 15 minutes (~15% conversion). The change in fluorescence intensity over the 15-minute reaction period was normalized against no-inhibitor and no-enzyme controls and the resulting percent inhibition data were fitted to a 4-parameter Hill equation. Aprotinin was used as intraplate control.
SMILES,Potency,"activity change, negative = inhibition"
Cn1cnc([N+](=O)[O-])c1Sc1ncnc2nc[nH]c12,inactive,–
CC(C)C[C@H](NC(=O)[C@H](Cc1ccccc1)NC(=O)c1cnccn1)B(O)O,–,-2.87% (inactive)
CC=CCC(C)C(O)C1C(=O)NC(CC)C(=O)N(C)CC(=O)N(C)C(CC(C)C)C(=O)NC(C(C)C)C(=O)N(C)C(CC(C)C)C(=O)NC(C)C(=O)NC(C)C(=O)N(C)C(CC(C)C)C(=O)N(C)C(CC(C)C)C(=O)N(C)C(C(C)C)C(=O)N1C (stereo not given),–,23.1% (inactive)
O=c1cc(-c2ccccc2)oc2cc(O)c(O)c(O)c12,4.94 µM (active),–
CCc1nc(N)nc(N)c1-c1ccc(Cl)cc1,inactive,–
O=C1c2c(O)ccc([N+](=O)[O-])c2C(=O)c2c([N+](=O)[O-])ccc(O)c21,12.7 µM (active) and 6.39 µM (active),–
COc1c2occc2cc2ccc(=O)oc12,–,-34.5% (inactive)
CC(C)(C)CC(C)(C)c1ccc(OCCOCC[N+](C)(C)Cc2ccccc2)cc1,inactive,–
O=C(O)c1ccc(-n2nc(-c3ccccc3O)nc2-c2ccccc2O)cc1,8.79 µM (active),–
COc1c(C)c2c(c(O)c1C/C=C(\C)CCC(=O)OCCN1CCOCC1)C(=O)OC2,–,20.5% (inactive)
CCOc1ccc(C2C(=O)N(C3CCCCCC3)CC(=O)N2CCc2ccc(Cl)cc2)cc1OC (stereo not given),–,8.87% (inactive)
NC(=O)C(=O)O,–,6.13% (inactive)
CC(=O)Nc1ccc([C@H](C)C(=O)Nc2ncc(C(C)C)s2)cc1,–,1.33% (inactive)
CCCCCCCCc1ccc(CCC(N)(CO)CO)cc1,55.5 µM (active),–
O[C@@H](c1cc(C(F)(F)F)nc2c(C(F)(F)F)cccc12)[C@H]1CCCCN1,–,10.6% (inactive)
CCCCOc1ccc(C2C(=O)N(C3CCCCC3)CC(=O)N2C2CCCCC2)cc1 (stereo not given),–,1.48% (inactive)
Nc1ccn([C@@H]2O[C@H](CO)[C@@H](O)C2(F)F)c(=O)n1,–,-14.2% [at 228 µM] (inactive)
CCOc1ccc(C2C(=O)N(C3CCCCC3)CC(=O)N2Cc2ccc(F)cc2)cc1OC (stereo not given),–,-2.05% (inactive)
Oc1cc2ccccc2c2ccccc12,63.9 µM (active),–
C[C@H]1O[C@@H](O[C@H]2[C@@H](O)C[C@H](O[C@H]3[C@@H](O)C[C@H](O[C@H]4CC[C@]5(C)C6C[C@@H](O)[C@]7(C)[C@@H](C8=CC(=O)OC8)CC[C@]7(O)C6CC[C@@H]5C4)O[C@@H]3C)O[C@@H]2C)C[C@H](O)[C@@H]1O (stereo not given in full),–,1.78% (inactive)
